Columns and labels:
Test in all cases: PBM binding z-score (relative to random genomic background probes); higher = stronger binding; sequences stand for … in GC…GCGATTGACAGCGTAGAATGAAGG
[1] = tested on: RARb homodimer (NR concentration 270 nM)
Outline: (§1)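 Random background probes are the reference for binding z-scores. These scores derive from regression-normalized fluorescence on custom Agilent 4×180K protein-binding microarrays incubated 1 h with ligand-free nuclear receptor dimers. Binding was detected with antibodies against each partner (one per run).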

[2] = tested on: RARg:RXRa (NR concentration 270 nM, RXRa partner concentration 90 nM)
Outline: as §1

[3] = tested on: RARg homodimer (NR concentration 270 nM)
Outline: as §1

[4] = tested on: RXRa DBDmut IVT, anti-RXR (DBD mutation: RXRa K156A/R161A, NR concentration 90 nM)
Outline: as §1

[5] = tested on: RXRa homodimer (NR concentration 180 nM)
Outline: as §1

[6] = tested on: THRa:RXRa (NR concentration 90 nM, RXRa partner concentration 90 nM)
Outline: as §1

[7] = tested on: THRa homodimer (NR concentration 90 nM)
Outline: as §1

[8] = tested on: VDR homodimer (NR concentration 270 nM)
Outline: as §1

Row | Sequence | PBM binding z-score [1] | PBM binding z-score [2] | PBM binding z-score [3] | PBM binding z-score [4] | PBM binding z-score [5] | PBM binding z-score [6] | PBM binding z-score [7] | PBM binding z-score [8]
1 | CCTTACGGGTTACGAGGTTATAGCACGACGAGCG | 1.24 | 2.31 | 1.43 | -0.0539 | 2.99 | 2.23 | 0.638 | 0.469
2 | CCTCGGAGGACAACAGGAGGTCAGAGGTGCCAGA | 3.4 | 3.47 | 3.16 | -0.191 | 2.1 | 2.88 | 0.822 | 1.13
3 | CGAACTAGGTCAAGCACAGTGAATCTCCGCACGC | 2.96 | 4.27 | 4.61 | 1.82 | 2.84 | 2.72 | 1.27 | 0.357
4 | ATCGAACGGTCGTGAGGTGAGTATACAGAAAGGC | 0.679 | 0.948 | 1.19 | -0.665 | 0.53 | 1.48 | 0.666 | -0.261
5 | CGAACGAGGGCATAAGTTGATAGCAAATGCCGAT | 0.864 | 1.23 | 1.25 | 2.53 | 0.665 | 0.587 | -0.473 | 1.04
6 | TCAGACAGGTGAGGGTAACTCAGGTACGCAGTCG | 0.992 | 0.551 | 0.485 | 0.971 | 0.746 | 2.35 | 0.442 | 0.115
7 | CAGCCTAGGACAGGGCCAGTATAGGAGGAACGTT | -0.1 | -0.205 | 0.0959 | -0.669 | -0.283 | 0.127 | -0.164 | -0.467
